Screens (PubChem)
Most compounds without a hit are left out; they make up all but 6.8% or so of the library.
Cy5 interf NS3h – Cy5 fluorescence interference, HCV helicase counter-screen. actives 6% (n = 16,000). Cy5-dT15 DNA with NS3h; actives lie on both sides; signal over control mean, under 1 quenches. fluorescence interference ratio at 100 µM;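 active = compound fluorescence over control fluorescence at most 0.8, a quencher, or at least a set upper limit, an enhancer; inactive = ratio between 0.8 and the set upper limit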
HCV NS3h FP – blocks HCV NS3 helicase binding to DNA | actives 1.6% (n = 16,000) | inhibition, % at 100 µM | AID 687043 | NS3h Cy5-dT15 DNA binding, fluorescence polarization;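 active = inhibition above the average over every tested compound plus 3 SD, cut at about 40% in these data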
* = called active by the depositor.

SMILES	Cy5 interf NS3h	HCV NS3h FP
COC(=O)C1=C(C)NC2=C(C(=O)c3ccccc32)C1c1ccc(F)cc1 (stereo not given)	0.89	10
COc1ccc(N2CCSC2c2ccco2)cc1 (stereo not given)	1.1	9
N/C(Cc1ccc(Cl)cc1)=N/OC(=O)c1ccc([N+](=O)[O-])cc1	0.79*	-8
COc1cc(/C=C2/C(=O)NN(c3ccc(Cl)cc3)C2=O)cc(Br)c1O	0.77*	-1
O=C(Nc1ccc(Cl)c(Cl)c1)c1nn2c(c1Br)NC(c1cccs1)CC2C(F)(F)F (stereo not given)	1	12
CC(=O)C(C(C)=O)C1=CC(=O)C(=O)c2ccccc21	0.53*	6
O=C(Nc1ccccc1O)c1ccc2c(c1)C(=O)N(c1cccc(C(=O)c3ccccc3)c1)C2=O	1	0
CCOC(=O)CCc1c(C)nc2c(C)c(-c3ccccc3)[nH]n2c1=O	1.2*	8
Cc1ccc(OCC(=O)Nc2ccc(C)cc2[N+](=O)[O-])cc1	1	19
COC(=O)c1c(NC(=O)Nc2ccc(Cl)c(Cl)c2)sc2c1CCC2	1.2*	-7
COc1ccc2c(c1[N+](=O)[O-])CCC/C2=N\OC(=O)c1cccc2ccccc12	1	0
CCOc1ccc(N2C(=O)NC(=O)/C(=C/C=C/c3ccco3)C2=O)cc1	1	33
O=C(CSc1nc2ccccc2[nH]1)Nc1ccc(F)c([N+](=O)[O-])c1	0.85	16
O=C(NCc1ccccc1)c1ccccc1[N+](=O)[O-]	0.91	-8
O=C(NCc1ccncc1)c1ccc([N+](=O)[O-])cc1	1.1	3
Cc1sc(NC(=O)c2ccc(F)cc2)c(C(=O)O)c1C	0.7*	14
CSc1ccc(CN2CCN(S(C)(=O)=O)CC2)cc1	1	0
CC1(C)CC(NC(=O)c2cccc(I)c2)CC(C)(C)N1	1.1	6
Cc1ccc(OCCNc2cc(N3CCN(C)CC3)ccc2[N+](=O)[O-])cc1C	0.61*	21
Cc1c(O)ccc2c3c(c(=O)oc12)CCC3	1.1	6
O=C(COc1ccccc1[N+](=O)[O-])Nc1ccc2oc(-c3cccc(Cl)c3)nc2c1	1.1	-19
O=C1NC(=S)S/C1=C\c1ccc(C(=O)O)cc1	0.97	14
Cc1ccc(OCC(N)=O)c(Br)c1	1.1	-13
Cc1ccc(-n2nc3ccc(NC(=S)NC(=O)c4ccco4)cc3n2)cc1	1	-11
COC(=O)C(CCCC(C(=O)OC)C(=O)OC)C(=O)OC	0.68*	2
SMILES	Cy5 interf NS3h	HCV NS3h FP
CN1CCN(c2ccc([N+](=O)[O-])c(NCc3ccc(Cl)cc3)c2)CC1	0.96	15
O=C(CSC1CC(=O)N(c2cccc(Br)c2)C1=O)Nc1ccc(Cl)cc1 (stereo not given)	0.79*	43*
CC1(C)CC(NC(=O)C(=O)Nc2ccc3c(c2)OCO3)CC(C)(C)N1	1.1	5
O=C(Cc1ccccc1)N1N=C(c2cccnc2)CC1(O)C(F)(F)F (stereo not given)	1.1	-15
Cc1cccc(C(=O)Nc2ccc(C(=O)/C=C/c3ccncc3)cc2)c1	0.74*	-5
C=CCN1C(=O)/C(=C\c2ccccc2OCc2ccc(Cl)cc2)SC1=S	0.99	16
CC(C)COc1ccc2c(c1)c1c3c(nccn32)CCC1	0.76*	-3
O=C1CSC(=O)N1CCN1C(=O)S/C(=C\c2ccccc2O)C1=O	1.1	1
Cc1ccc(NC(=O)c2cccc3ccccc23)c([N+](=O)[O-])c1	1.1	12
O=C1CCCC2=C1C(c1ccc3c(c1)OCO3)Nc1ccc3ccccc3c12 (stereo not given)	0.72*	21
Cc1ccc2c(-c3ccc([N+](=O)[O-])cc3)cc(=O)[nH]c2c1	0.62*	1
O=C(Nc1ccccc1C(=O)N1CCN(Cc2ccccc2)CC1)c1ccccc1F	1	-1
O=C(c1nn2c(c1Br)NC(c1cccs1)CC2C(F)(F)F)N1CCCC1 (stereo not given)	0.51*	15
Cc1ccc(-c2cc(C(F)(F)F)n3ncc(C(=O)N(C)Cc4ccccc4)c3n2)cc1	0.61*	9
COc1ccc(NC(=O)c2cnn3c2NC(c2ccco2)CC3C(F)(F)F)c(OC)c1 (stereo not given)	1	10
Cc1ccc(NC(=O)c2ccc(-c3ccc(Cl)cc3Cl)o2)c([N+](=O)[O-])c1	1.1	-1
CC(C)NC(=O)CN(c1ccc(F)cc1)S(=O)(=O)c1ccccc1	1.1	7
CCc1cc2c(=O)c(-c3nc4ccccc4s3)c(C)oc2cc1OS(C)(=O)=O	1.2*	7
CC(COc1ccccc1)NC(=O)c1nn2c(C(F)(F)F)cc(-c3ccccc3)nc2c1Br (stereo not given)	0.63*	10
O=C1c2ccc(-c3nc4ccccc4c(=O)o3)cc2C(=O)N1c1c[nH]c(=O)[nH]c1=O	1	41*
COC(=O)c1ccc(N2C(=O)c3ccccc3C2=O)cc1	1	-6
CCCc1noc(-c2ccccc2Cl)n1	0.76*	2
CN1C(=O)C(=Cc2ccccc2OCc2ccc([N+](=O)[O-])cc2)C(=O)N(C)C1=O	0.58*	33
CCc1ccc(-n2c(C)cc(/C=C(\C#N)C(=O)Nc3ccc(OC)cc3)c2C)cc1	1	7
CCOC(=O)c1ccc(N2NC(=O)/C(=C/c3cc(OC)c(O)c(OC)c3)C2=O)cc1	0.96	14
SMILES	Cy5 interf NS3h	HCV NS3h FP
CCc1ccc(N2NC(=O)CC2=O)cc1	0.73*	10
COc1ccc(/C=C/C(=O)N(C(C)C)C(C)C)cc1Br	1	8
CC(C)(C)NC(=O)c1nn2c(C(F)(F)F)cc(-c3ccccc3)nc2c1Br	0.64*	6
CCOc1ccccc1NC(=O)C(=O)NCc1ccc(Cl)cc1	1	-2
CCc1cc2c(=O)c(-c3nc4ccccc4[nH]3)coc2c(CN2CCOCC2)c1O	0.89	12
O=C1C(=O)N(c2ccccc2Br)C(=O)N1c1cccc(Cl)c1	0.7*	19
COc1ccc(OCC(=O)Nc2ccc3c(c2)OCCO3)cc1	1	4
CCOc1cc(C=C2C(=O)NC(=S)NC2=O)ccc1OCCOc1ccccc1OC	0.94	15
CC(=O)N1C(=O)/C(=C\C(=O)c2ccc([N+](=O)[O-])cc2)c2ccccc21	1	6
CCOC(=O)c1ccc(NC(=O)CN(c2ccc(Br)cc2)S(C)(=O)=O)cc1	0.94	4
COc1ccc(N2C(=O)c3ccc(C(=O)Nc4ccccc4I)cc3C2=O)cc1	1	8
Cc1ccc(C(=O)Nc2ccccc2C(=O)Nc2ccccc2C(=O)O)cc1	0.91	12
COc1ccc(CCN2C(=O)/C(=C/c3c(NCCCn4ccnc4)nc4c(C)cccn4c3=O)SC2=S)cc1OC	0.89	7
O=C1NC(=O)N(c2ccccc2)C(=O)/C1=C\c1ccccc1OCc1ccccc1F	1	22
Cc1ccc(-c2nnc(Nc3ccc4c(c3)nc(C)n4C)c3ccccc23)cc1	0.71*	5
O=C(COc1ccccc1)Nc1ccc2nn(-c3ccc(Cl)cc3)nc2c1	1	-3
COc1ccc(C2Nc3ccc4ccccc4c3C3=C2C(=O)CC(C)(C)C3)cc1[N+](=O)[O-] (stereo not given)	0.97	9
O=C1/C(=C\Nc2ccccc2O)CCc2ccccc21	0.97	25
CCOC(=O)C1=C(C)N=c2s/c(=C\c3ccc([N+](=O)[O-])o3)c(=O)n2C1c1cccs1 (stereo not given)	1	8
O=C1NN(c2ccccc2)C(=O)/C1=C/c1cccc2ccccc12	1	19
